Source: PubChem BioAssay AID1159580 (chemical genetic matrix, 2015)
Out of some 5,500 compounds screened, about 2,000 (36%) were called active. Another 18% or so got no clear call; they are omitted. No stated cut-off is given here; in the data, active means normalized growth mostly below about 0.91 (no sharp cut-off); inconclusive means no clear call, values can overlap the other calls; inactive means mostly above about 0.92. The list shows a part of the results.

Test: chemical genetic growth profiling, strain panel (AID 1159580);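 further: tested at 20 µM; growth read once vehicle control cultures reached saturation at 30 °C; 1 = growth at the plate median or of vehicle wells; lower values mean less growth of the strain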
Settings: S. cerevisiae deletion strains, growth OD
[1] = locus YAL013W, strain DEP1, active compounds read low
[2] = locus YAL040C, strain CLN3, active compounds read low
[3] = locus YCL061C, strain MRC1 (second series), active compounds read low
[4] = locus YDR363W, strain ESC2, active compounds read low
[5] = locus YER002W, strain NOP16, active compounds read low
[6] = locus YGR078C, strain PAC10, active compounds read low
[7] = locus YJR075W, strain HOC1, active compounds read low
[8] = locus YMR263W, strain SAP30, active compounds read low
[9] = locus YNL175C, strain NOP13, active compounds read low
[10] = locus YNL197C, strain WHI3, active compounds read low
[11] = locus YNL224C, strain SQS1, active compounds read low
[12] = locus YOR083W, strain WHI5 (second series), active compounds read low
[13] = locus YPL241C, strain CIN2, active compounds read low

Measured: normalized growth

CNCC(O)c1ccc(O)cc1 (configuration not stated)
inactive: [1] 1.03 | [2] 1.02 | [3] 1 | [4] 1.01 | [5] 1.02 | [6] 1.02 | [7] 1.01 | [8] 1 | locus YMR307W, strain GAS1, active compounds read low 1.04 | locus YNL128W, strain TEP1, active compounds read low 1.03 | [9] 1.02 | [10] 1.01 | [11] 0.999 | [12] 1.02 | [13] 1

NNC(=O)c1ccc(O)cc1
inactive: [1] 0.949 | [2] 0.963 | [3] 0.991 | locus YDR150W, strain NUM1, active compounds read low 1.01 | [4] 0.99 | [5] 0.985 | [6] 0.992 | [7] 0.988 | [8] 0.986 | locus YNL153C, strain GIM3, active compounds read low 0.989 | [9] 0.994 | [10] 0.991 | [11] 0.974 | locus YNL322C, strain KRE1, active compounds read low 0.97 | [12] 1.05 | locus YPL055C, strain LGE1, active compounds read low 0.977 | [13] 0.988
